Measurements reported in ChEMBL document CHEMBL4513216, “Probing the Open Global Health Chemical Diversity Library for Multistage-Active Starting Points for Next-Generation Antimalarials” (ACS Infect Dis, 2020).
Hit rate of the full screen: of about 68,000 compounds, about 2,700 (4%) showed an effect of 50% or more. Only a selection was taken, and strong results are over-represented in it overall.

These compounds were tested on Plasmodium berghei (assay: Screen against P. berghei liver stage (PbLuc), transformed with Luciferase, at 2uM). Details: tested at 2 uM.
Assay type: functional, HepG2

Row | SMILES | INHIBITION [%]
1 | Cc1cc(N(C)C)nc(N2CCn3c(C)nnc3C2)n1 | 29.13
2 | N#CCCN(Cc1cccnc1)C(=O)c1ccc(OCC2CC2)cc1 | 56.89
3 | Cc1nccnc1CCC1COCCN1C(=O)CCc1c(C)noc1C (stereo unspecified) | -12.6
4 | Cn1nc(-c2cccs2)cc1[C@H]1CN2CC[C@H]1C[C@@H]2CN | 34.24
5 | Nc1nccc(C2CCN(CCO)C2)n1 (stereo unspecified) | 19.86
6 | CC(Oc1ccccc1)C(=O)N1CCCN(Cc2nccn2C)CC1 (stereo unspecified) | -12.05
7 | CN(C(=O)c1cccc(C#N)c1)c1nnc(C2CCOC2)s1 (stereo unspecified) | 53.95
8 | CCc1n[nH]c(C2CN(C(=O)c3cnc(C)nc3CC)CCO2)n1 (stereo unspecified) | 39.07
9 | O=C(N[C@@H]1CN(Cc2ccccc2)C[C@@H]2CCCO[C@@H]21)C1CC1 | 50.9
10 | Cc1ccc(-c2noc(C3CCN3C(=O)c3cc[nH]n3)n2)s1 (stereo unspecified) | -24.35
11 | CC(C)(C)C(=O)NCCC(=O)N1CCC(Nc2cccnn2)CC1 | -27.69
12 | CCS(=O)(=O)N1CCc2ccc(NC(=O)Nc3ccccc3)cc21 | 20.38
13 | Cc1ccoc1C(=O)N1CC[C@H]2C[C@H](c3nnc(C4CC4)o3)O[C@@H]2C1 | -11.79
14 | CC(C)COC(C)C(=O)N1CCCCCC1 (stereo unspecified) | 7.46
15 | Cc1ccsc1CNC(=O)CSc1nnc[nH]1 | 5.98
16 | CC(C)N1CCC(CNCc2c[nH]nc2C(C)(C)C)C1 (stereo unspecified) | 66.97
17 | O=C(CN1CCCC1Cn1cccn1)NC1CCOCC1 (stereo unspecified) | 4.41
18 | COc1ccc(OCCN(C)CCCn2cnc3c(N)ncnc32)cc1 | 36.29
19 | CCNC(=O)C1CCN(Cc2ccccc2OCC(F)(F)F)CC1 | 8.59
20 | Cc1nccn1-c1ccc(C(C)NCc2cccn2C)cc1 (stereo unspecified) | -28.15
21 | Cc1ccc(CN2CCc3nnc(CN4CCCC4=O)n3CC2)s1 | 60.6
22 | CCc1noc(C(C)N2CCN(C)CC2)n1 (stereo unspecified) | 9.83

Row | SMILES | INHIBITION [%]
23 | CN(C)c1nc2c(c(N(C)C)n1)CCN(C(=O)CN1C[C@H]3CC[C@@H]1C3)C2 | -34.98
24 | Cc1nccn1CCC1CCN(C2CCC3(CCNCC3)CC2)CC1 | 34.52
25 | CCCc1cc(NCCC2CCCOC2)n2nccc2n1 (stereo unspecified) | 50.41
26 | CCC(c1ccc(F)cc1)N1CCn2c(CO)nnc2C1 (stereo unspecified) | 18.76
27 | CC(=O)N1CCc2nc(N3CCCC3)nc(C)c2C1 | 15.57
28 | Fc1cccc(-c2nnn3c2COC(CNc2ncccn2)C3)c1 (stereo unspecified) | 39.47
29 | Cc1cccc(C2(O)CCN(Cc3ccccc3N3CCCC3)CC2)c1 | 4.06
30 | CC1(C)Cc2nc(C(C)(C)C)ncc2C(NC(=O)CN)C1 (stereo unspecified) | 21.28
31 | Cc1ccccc1[C@@H]1CN(CCOCCO)C[C@H]1C(=O)O | 35.46
32 | CS(=O)(=O)Cc1ccc(CNc2ncc(C#N)cc2Cl)cc1 | -35.5
33 | O=C(Cc1ccncc1)N(CCO)CCSc1ccc(Cl)cc1 | 47.2
34 | CS(=O)(=O)NCCCN1CCCC1c1ccccc1 (stereo unspecified) | 42.11
35 | COCC1CN(Cc2ccc(C)o2)Cc2cnn(CC3CCOCC3)c21 (stereo unspecified) | -24.39
36 | Cc1noc(C)c1CNCc1ccccc1N(C)C1CCN(C)CC1 | 50.46
37 | COc1cccc(OCC2CCCN(C(=O)Cc3cccc(O)c3)C2)c1 (stereo unspecified) | 79.21
38 | CC(C)[C@@H](CO)Nc1cc(-c2cn[nH]c2)ncn1 | 21.81
39 | Cn1nc(Br)c2c(NCCN)ncnc21 | 60
40 | CC(C)OCCCNC(=O)CS(=O)(=O)Cc1ccc(C(C)(C)C)cc1 | 33.22
41 | CCc1c(C)noc1-c1cnc(NC2CC2)nc1-c1cnc(C)cn1 | 26.93
42 | CCCc1nc(CNc2ccc(F)c(F)c2)no1 | -48.48
43 | O=S(=O)(Nc1cnn(C2CCOCC2)c1)c1ccc(F)c(F)c1 | -38.4
44 | CCCC(=O)Nc1ccc2c(c1)C1(CCOCC1)CN2CCOC | 39.44

Row | SMILES | INHIBITION [%]
45 | Cc1ccc(OCCN2CCN(Cc3cnn(CCO)c3)CC2)cc1 | -72.55
46 | COc1ccc(NCCC(=O)NCc2cccnc2N(C)C)cc1 | 35.54
47 | CN(C)C(C(=O)N1CCCC1)c1ccccc1F (stereo unspecified) | -12.23
48 | Cc1nnsc1C(=O)NCCn1ccc(-c2ccncc2)n1 | -34.54
49 | CCCS(=O)(=O)N1C[C@@H]2C[C@H](C(=O)N3CCCC3)[C@H](C1)O2 | 22.71
50 | COCCN(CCN(C)C)C(=O)NC1CCc2ccccc2C1 (stereo unspecified) | 62.39
51 | CCCN(CC)C(=O)c1ncn2c1CN(C)S(=O)(=O)c1ccccc1-2 | 15.9
52 | CCC1CN(CC(=O)NCCC#N)CCO1 (stereo unspecified) | 21.72
53 | COc1c(C2CCCN2C(=O)c2sc(C)nc2C)c(C)nn1C (stereo unspecified) | -37.68
54 | COc1ccc2c(c1)OCC(CNC(=O)c1ccncc1)C2 (stereo unspecified) | 31.38
55 | COc1ccccc1CC(=O)N1CCCC1Cn1nc(C)cc1C (stereo unspecified) | -43.79
56 | Cc1ccc2cc(CN(C)Cc3ccncn3)c(=O)[nH]c2c1 | -20.98
57 | CC1(C)COCCN1C(=O)CCc1nc(-c2ccccn2)no1 | -4.89
58 | CC1=C(CCN2C[C@H](O)[C@@H](N3CCOCC3)C2)C(C)(C)CCC1 | -57.94
59 | Cc1noc([C@@H]2C[C@H]3OCC[C@H]3N(Cc3ccoc3)C2)n1 | 51.26
60 | CC(C)N1CCC(c2n[nH]cc2S(C)(=O)=O)CC1 | 53.59
61 | CC(NCc1cccc(COC2CCCC2)c1)c1cnn(C)c1 (stereo unspecified) | 12.83
62 | Cc1nc(CCN)cc(N2CCCN(C(=O)c3ccco3)CC2)n1 | 54.3
63 | OC1(CN2CCC(Cc3ncccn3)CC2)CCCCC1 | -9.61
64 | CCS(=O)(=O)N1C[C@@H](Oc2ccccn2)[C@H]2OCCC[C@H]21 | 13.38
65 | CCNC(=O)CCC(=O)NC1(c2cccc(C(F)(F)F)c2)CCC1 | 18.85
66 | O=C(CN1CCCC1)N1CCCC(CNS(=O)(=O)Cc2ccccc2)C1 (stereo unspecified) | -4.77

Row | SMILES | INHIBITION [%]
67 | O=C1COC2(CCN(Cc3cccs3)CC2)CN1c1ccccc1 | -10.6
68 | Cc1csc(N2CCN(C(=O)Cc3cccs3)CC2)n1 | 6.07
69 | CSCc1cccc(NC(=O)N2CCC(N3CC=CC3)C2)c1 (stereo unspecified) | -18.09
70 | CC(C)(C)CC(=O)N1C[C@@H]2C[C@@H]1CN2 | 74.88
71 | COc1cccc2ccc(CN3CCN(c4ncccn4)CC3)nc12 | 38.8
72 | CN(C1CCN(c2ccccn2)CC1)S(=O)(=O)c1cccc(F)c1 | 15.38
73 | COc1ccc(CN2CCc3nc(C4CCCCN4C)ncc3C2)cc1 (stereo unspecified) | -8.87
74 | CCS(=O)(=O)NCC1OCCc2cn(CC3CCOCC3)nc21 (stereo unspecified) | 62.4
75 | COc1cc(F)c(S(=O)(=O)N2CCN(C)Cc3ccccc32)cc1OC | -50.8
76 | CN(C)CCNC(=O)CCn1ncc2c(Cl)cccc21 | 19.92
77 | CN(C)CC(=O)N1CC2(CCN(S(=O)(=O)c3ccccc3)C2)C1 | 39.51
78 | O=C(NCc1cccc(F)c1)NCC(O)c1cccc(F)c1 (stereo unspecified) | -70.27
79 | O=C(CC1CCc2ccccc21)NC1(C(=O)O)CCCC1 (stereo unspecified) | 16.93
80 | O=C(c1cccnc1)N1CCC2(CCN(C(=O)N3CCCC3)CC2)C1 | -11.34
81 | CCCc1cc(=O)[nH]c(-n2nc(C3CC3)cc2N)n1 | -67.99
82 | O=C(c1cc2c(s1)CCC2)N1CCN(c2cnccn2)CC1 | -32.45
83 | N#Cc1ccnc(N2CCC(c3nccn3Cc3cscn3)CC2)c1 | 45.58
84 | CC(=O)Nc1nc(C(=O)N2CCCC(n3cncn3)C2)cs1 (stereo unspecified) | 72.31
85 | CC1(C)CC(n2cc3nc(N4CCCC4)[nH]cc-3c2=O)CC(C)(C)N1 | 6.2
86 | COCC1CN(c2ccc3c(Cl)ccnc3c2F)CCO1 (stereo unspecified) | -90.94
87 | COC1COC2(CCN(Cc3ccccc3C)CC2)C1 (stereo unspecified) | 27.65
88 | CCN(C)C1CCCc2nc(C)sc21 (stereo unspecified) | 9.52

Row | SMILES | INHIBITION [%]
89 | Fc1cccc(CN2CCC(c3cc4ncccc4cn3)CC2)c1F | -27.12
90 | CC(C)NC(=O)N1Cc2nccn2CC(COc2cccnc2)C1 (stereo unspecified) | 27.08
91 | COC(=O)c1ccc2ccn(CC3CCCCO3)c(=O)c2c1 (stereo unspecified) | -32.35
92 | Cc1cnn(CC(C)NCC(=O)NCCc2cccs2)c1 (stereo unspecified) | -28.18
93 | CCC1CN(CC(=O)NCCOC)CCO1 (stereo unspecified) | 36.09
94 | CC(C)(C)Nc1nc(-c2cccnc2)c(-c2ccnc(NCCO)n2)s1 | -31.71
95 | NC(=O)c1cc(C2CCCN(C(=O)CCc3ccccn3)C2)n[nH]1 (stereo unspecified) | -0.71
96 | CN(C)c1cc(CNc2cncc(-n3cccn3)n2)ccn1 | -15.92
97 | Nc1no[n+]([O-])c1C(=O)NCc1ccco1 | 84.12
98 | COc1ncccc1CN1CCn2c(Cn3cncn3)cnc2C1 | -47.72
99 | Cc1cccc(CN2CCC3(CCCN(C(=O)CN(C)C)C3)C2=O)n1 (stereo unspecified) | 28.95
100 | CC1CCc2nc(O)c(C(=O)NCCc3cccs3)cc2C1 (stereo unspecified) | 53.61
101 | CN(C(=O)C1CCOCC1)[C@@H]1CCC[C@@H](N2CCCC2)[C@@H]1O | -29.66
102 | CC1=N[C@@]2(CC[C@@H]3CN(Cc4ccc(C)cc4)C[C@@H]32)C(=O)N1CC1CC1 | 41.38
103 | CCn1nc(C(=O)N2CCNCC2C(=O)Nc2ccc(C)nc2)cc1C (stereo unspecified) | 3.82
104 | COCC(=O)N1CCN(C(=O)C2CCCCC2)[C@@H](C(=O)OC)C1 | 72.68
105 | Cc1ccc(C(O)CNC(=O)NCc2c(C)cc(C)[nH]c2=O)cc1 (stereo unspecified) | -11.2
106 | COc1ccccc1N1CCN(C(=O)c2ccnc(N(C)C)c2)CC1 | 56.78
